The record followed here is PubChem BioAssay (EPA / NIEHS).

Each structure is given as a SMILES string. The source made the active and inactive calls. The calls were made as follows: active = hit-call score of the fitted dose curve at least 0.9, where 1 is the maximum; inactive = score below 0.9.

Read-out in assay [1]: Monokine induced gamma interferon (MIG), CXCL9 (gene 4283)
The experiment in a line: BSK_KF3CT_MIG: BioMAP Diversity Plus: KF3CT Assay for Monokine induced gamma interferon (MIG) Biomarker Activity (AID 2284248). Conditions: primary human keratinocytes with fibroblasts. The method, boiled down: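 ELISA read-out of MIG after 24 h chemical exposure of human skin primary co-culture (keratinocytes, foreskin fibroblasts). Gain of signal relative to DMSO negative control was analysed.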

Read-out in assay [2]: Vascular cell adhesion molecule 1 (VCAM1), VCAM1 (gene 7412)
The assay can be described thus: BSK_BF4T_VCAM1: BioMAP Diversity Plus: BF4T Assay for Vascular cell adhesion molecule 1 (VCAM1) Biomarker Activity (AID 2284249). Conditions: primary human bronchial epithelial cells with fibroblasts. In a few lines: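 Human bronchial epithelial cell and dermal fibroblast co-culture exposed 24 h. VCAM-1 measured by ELISA; parallel SRB total-protein staining for cytotoxicity. Fitted in positive direction relative to DMSO.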

Read-out in assay [3]: Interferon-inducible T-cell alpha chemoattractant (ITAC), CXCL11 (gene 6373)
The assay can be described thus: BSK_hDFCGF_ITAC: BioMAP Diversity Plus: hDFCGF Assay for Interferon-inducible T-cell alpha chemoattractant (ITAC) Biomarker Activity (AID 2284251). The conditions noted are these: primary human foreskin fibroblasts. In a few lines:
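ELISA readout of I-TAC after 24 h chemical exposure; human dermal foreskin fibroblast primary cells. Positive-direction fitting vs DMSO baseline. Parallel SRB total-protein staining (0.1% SRB after 10% TCA fixation, 560 nm) flags cytotoxicity.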

Read-out in assay [4]: Macrophage Inflammatory Protein-1 Alpha (MIP1a), CCL3 (gene 6348)
The experiment in a line: BSK_IMphg_MIP1a: BioMAP Diversity Plus: IMphg Assay for Macrophage Inflammatory Protein-1 Alpha (MIP1a) Biomarker Activity (AID 2284255). Conditions: primary human endothelial cells with macrophages. The method, boiled down:
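Co-culture of human venular endothelial cells and macrophages exposed to compounds for 24 h; MIP-1a measured by ELISA relative to DMSO. Cytotoxicity assessed in parallel cultures by sulforhodamine B total-protein staining at 560 nm.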

Read-out in the next assay: CD69, CD69 (gene 969)
The assay can be described thus: BSK_IMphg_CD69: BioMAP Diversity Plus: IMphg Assay for CD69 Biomarker Activity (AID 2284257). The conditions noted are these: primary human endothelial cells with macrophages. In a few lines:
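Human venular endothelial cells co-cultured with macrophages; CD69 quantified by ELISA 24 h after compound addition. Activity fitted in the positive direction relative to DMSO baseline; cytotoxicity tracked in parallel cultures via SRB total-protein staining.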

Read-out in assay [5]: Eotaxin 3, CCL26 (gene 10344)
The experiment in a line: BSK_BF4T_Eotaxin3: BioMAP Diversity Plus: BF4T Assay for Eotaxin 3 Biomarker Activity (AID 2284258). Conditions: primary human bronchial epithelial cells with fibroblasts. In a few lines: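 Co-culture of human bronchial epithelial cells and dermal fibroblasts, exposed to chemicals for 24 h versus DMSO. Eotaxin-3 quantified by ELISA; cytotoxicity checked in parallel cultures by sulforhodamine B total-protein staining.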

Read-out in assay [6]: Monocyte Chemoattractant Protein-1 (MCP1), CCL2 (gene 6347)
The experiment in a line: BSK_BF4T_MCP1: BioMAP Diversity Plus: BF4T Assay for Monocyte Chemoattractant Protein-1 (MCP1) Biomarker Activity (AID 2284259). Conditions: primary human bronchial epithelial cells with fibroblasts. The method, boiled down: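 Co-culture of bronchial epithelial cells and dermal fibroblasts dosed with chemical; MCP-1 measured by ELISA 24 h later. Activity fitted in positive direction versus DMSO; cytotoxicity checked by SRB staining in parallel cultures.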

Read-out in assay [7]: Intercellular Adhesion Molecule 1 (ICAM1), ICAM1 (gene 3383)
The assay can be described thus: BSK_BF4T_ICAM1: BioMAP Diversity Plus: BF4T Assay for Intercellular Adhesion Molecule 1 (ICAM1) Biomarker Activity (AID 2284260). The conditions noted are these: primary human bronchial epithelial cells with fibroblasts. The method, boiled down: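 Co-culture of human bronchial epithelial cells and dermal fibroblasts exposed 24 h to chemical; cell-surface ICAM-1 quantified by ELISA. Parallel SRB total-protein staining assessed cytotoxicity; activity fitted relative to DMSO.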

Read-out in assay [8]: Interleukin-8 (IL8), CXCL8 (gene 3576)
The experiment in a line: BSK_MyoF_IL8: BioMAP Diversity Plus: MyoF Assay for Interleukin-8 (IL8) Biomarker Activity (AID 2284261). The conditions noted are these: primary human lung fibroblasts. In a few lines:
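Lung fibroblasts (human primary) → chemical exposure → 24 h → IL-8 measured by ELISA. Signal increase scored versus DMSO control.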

Read-out in a further assay: CD90, THY1 (gene 7070)
The experiment in a line: BSK_BF4T_CD90: BioMAP Diversity Plus: BF4T Assay for CD90 Biomarker Activity (AID 2284262). Conditions: primary human bronchial epithelial cells with fibroblasts. In a few lines: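 Co-culture of human bronchial epithelial cells and dermal fibroblasts, 24 h compound exposure. Cell-surface CD90 measured by ELISA relative to DMSO; parallel SRB total-protein staining for cytotoxicity.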

Read-out in assay [9]: Interleukin-8 (IL8), CXCL8 (gene 3576)
The experiment in a line: BSK_BF4T_IL8: BioMAP Diversity Plus: BF4T Assay for Interleukin-8 (IL8) Biomarker Activity (AID 2284263). The conditions noted are these: primary human bronchial epithelial cells with fibroblasts. In a few lines:
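Human bronchial epithelial cells with dermal fibroblasts co-culture; IL-8 measured by ELISA 24 hours after dosing, fitted vs DMSO. Cytotoxicity tracked in parallel cultures by SRB total-protein staining.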

Read-out in assay [10]: Interleukin-1 alpha (IL1a), IL1A (gene 3552)
The assay can be described thus: BSK_BF4T_IL1a: BioMAP Diversity Plus: BF4T Assay for Interleukin-1 alpha (IL1a) Biomarker Activity (AID 2284264). The conditions noted are these: primary human bronchial epithelial cells with fibroblasts. In a few lines: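 Human bronchial epithelial cells co-cultured with dermal fibroblasts, dosed and read at 24 h. Secreted/surface IL-1α quantified by ELISA; gain-of-signal fitted relative to DMSO baseline. Parallel SRB total-protein staining tracked cytotoxicity.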

Read-out in the next assay: Decorin, DCN (gene 1634)
The experiment in a line: BSK_MyoF_Decorin: BioMAP Diversity Plus: MyoF Assay for Decorin Biomarker Activity (AID 2284265). The conditions noted are these: primary human lung fibroblasts. In a few lines: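 ELISA readout of decorin, 24 h post-dosing; primary human lung fibroblast (MyoF) culture; gain-of-signal fit vs DMSO baseline.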

Assay [11] can be described thus: BSK_MyoF_SRB: Viability Assessment in the BioMAP Diversity Plus: MyoF Assay (AID 2284267).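 Also: total protein by SRB absorbance in parallel cultures as cytotoxicity measure.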 Conditions: primary human lung fibroblasts. The method, boiled down: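 Cytotoxicity in primary human lung fibroblasts is gauged by SRB total-protein staining 24 h after dosing, with DMSO as the negative control.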
Read-out in assay [12]: Collagen I, COL1A1 (gene 1277)
The assay can be described thus: BSK_hDFCGF_CollagenI: BioMAP Diversity Plus: hDFCGF Assay for Collagen I Biomarker Activity (AID 2284250). Conditions: primary human foreskin fibroblasts. The method, boiled down: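 Cells were primary human foreskin fibroblasts treated for 24 h. Collagen I levels were then determined by ELISA and compared against DMSO controls.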

Read-out in assay [13]: Plasminogen activator inhibitor-1 (PAI1), SERPINE1 (gene 5054)
The experiment in a line: BSK_MyoF_PAI1: BioMAP Diversity Plus: MyoF Assay for Plasminogen activator inhibitor-1 (PAI1) Biomarker Activity (AID 2284256).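 As to outcome: PAI-1 protein level measured by ELISA in fibroblast cultures; PAI-1 read 24 h after compound addition.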 The conditions noted are these: primary human lung fibroblasts. In a few lines: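 MyoF lung fibroblasts, human primary; compound 24 h; PAI-1 ELISA; positive-direction fit vs DMSO baseline; parallel SRB total-protein staining for cytotoxicity.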

Read-out in assay [14]: Plasminogen activator inhibitor-1 (PAI1), SERPINE1 (gene 5054)
The experiment in a line: BSK_KF3CT_PAI1: BioMAP Diversity Plus: KF3CT Assay for Plasminogen activator inhibitor-1 (PAI1) Biomarker Activity (AID 2284252). The conditions noted are these: primary human keratinocytes with fibroblasts. The method, boiled down:
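Signal is PAI-1 detected by ELISA in a human skin-derived keratinocyte/fibroblast co-culture, 24 h after dosing; DMSO served as negative control and baseline.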

Read-out in assay [15]: Monocyte Chemoattractant Protein-1 (MCP1), CCL2 (gene 6347)
The experiment in a line: BSK_IMphg_MCP1: BioMAP Diversity Plus: IMphg Assay for Monocyte Chemoattractant Protein-1 (MCP1) Biomarker Activity (AID 2284253). The conditions noted are these: primary human endothelial cells with macrophages. In a few lines:
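Human venular endothelial cells co-cultured with macrophages; MCP-1 measured by ELISA 24 hours post-dose and fitted against DMSO. Cytotoxicity monitored by SRB total-protein staining in parallel cultures.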

Take `O=C(Cl)C(F)(F)C(F)(F)C(F)(F)C(F)(F)C(F)(F)C(F)(F)F`: the outcome is “inactive” in [1]; “inactive” in [2]; “inactive” in assay [3]; “inactive” in [4]; “inactive” in the assay with CD69, CD69 (gene 969); “inactive” in assay [5]. In addition, the outcome in assay [6] is “inactive”; in assay [7], “inactive”; in assay [8], “inactive”; with CD90, THY1 (gene 7070), “inactive”; in [9], “inactive”; in assay [10], “inactive”. The outcome with Decorin, DCN (gene 1634) is “inactive”; in assay [11], “inactive”.
For `OCC(O)CC(F)(F)C(F)(F)C(F)(F)C(F)(F)C(F)(F)C(F)(F)C(F)(F)C(F)(F)F` (stereo not given), the outcome was “inactive” in [1]; “inactive” in [2]; “inactive” in assay [12]; “inactive” in assay [4]; “inactive” in [13]; “inactive” with CD69, CD69 (gene 969). Further, the outcome in assay [5] was “inactive”; in assay [6], “inactive”; in assay [8], “inactive”; with CD90, THY1 (gene 7070), “inactive”; in assay [9] it was “inactive”; in assay [10], “inactive”. In addition, the outcome was “inactive” with Decorin, DCN (gene 1634) and “inactive” in assay [11].
Consider `O=C(F)C1(F)C(F)(F)C(F)(F)C(F)(F)C(F)(F)C1(F)F`, for which the result in assay [1], in assay [2], in assay [3], in assay [14], in [15] and in assay [4] was inactive. The outcome in [13] was “inactive”; with CD69, CD69 (gene 969), “inactive”; in [5], “inactive”; in [6] it was “inactive”; in assay [8], “inactive”; with CD90, THY1 (gene 7070) it was “inactive”. Besides, the outcome in assay [9] is “inactive”; in [10] it was “inactive”; in the assay with Decorin, DCN (gene 1634), “inactive”; in assay [11] it was “inactive”.
In the case of `CC1=CC2C3C=CC(C3)C2C1C` (stereo not given), the outcome in [8] was “inactive”; in the assay with Decorin, DCN (gene 1634), “inactive”; in assay [11], “inactive”.
The AC50 is the concentration at which the activity in the assay is half-maximal. As to `O=C1c2c(O)ccc(Nc3ccc(CCO)cc3)c2C(=O)c2c([N+](=O)[O-])ccc(O)c21`, the AC50 in [13] was 32.3 µM (active); in assay [8], 1.65 µM (active); in the assay with Decorin, DCN (gene 1634) it was 9.73 µM (active); in [11], 11 µM (active).
For `OCC(F)(F)C(F)(F)C(F)(F)CO`, the outcome in assay [1] is “inactive”; in assay [2], “inactive”; in [4] it was “inactive”; in the assay with CD69, CD69 (gene 969), “inactive”; in assay [5], “inactive”; in assay [6] it was “inactive”. For the same compound, the outcome is “inactive” in [8]; “inactive” with CD90, THY1 (gene 7070); “inactive” in [9]; “inactive” in assay [10]; “inactive” with Decorin, DCN (gene 1634); “inactive” in assay [11].
For `Cc1cc(O)c(C(C)(C)C)cc1C(C)(C)C`, the AC50 in assay [13] was 7.48 µM (active); in [8] it was 32.8 µM (active); with Decorin, DCN (gene 1634), 5.16 µM (active); in assay [11], 5.29 µM (active).
Regarding `Nc1cc([N+](=O)[O-])cc(Cl)c1O`, the outcome in assay [8] was “inactive”; with Decorin, DCN (gene 1634), “inactive”; in assay [11] it was “inactive”.
`FC(F)(F)C(F)(F)C(F)(F)CC1CO1` (stereo not given): the outcome in assay [1] is “inactive”; in assay [2], “inactive”; in [4] it was “inactive”; with CD69, CD69 (gene 969), “inactive”; in assay [5] it was “inactive”; in [6], “inactive”. The outcome was “inactive” in [8]; “inactive” with CD90, THY1 (gene 7070); “inactive” in [9]; “inactive” in [10]; “inactive” in the assay with Decorin, DCN (gene 1634); “inactive” in [11].
Turning to `O=C=NCc1cccc(CN=C=O)c1`, the outcome in assay [8] was “inactive”; with Decorin, DCN (gene 1634), “inactive”; in assay [11] it was “inactive”.
